About 7,900 targets were measured; listed, in parts, are those with a hit and a random draw of the rest. About 0.6% of all pairs of compound and target were hits. Values without a mark were called inactive.
Assays:
Assay in all cases: log2 fold change, soluble protein after heating vs DMSO (PISA); higher = thermal stabilisation; K562 cells, 10 uM, 30 min; active = over 0.2 and 3.5 SD of the protein, either way, in both replicates (recomputed)
[1] = compound: COC1=CC=C(C=C1)CN2C=CC3=C2C=C(C=C3)C(=O)NO
Summary of the method: (§1)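 K562 cells at 2×10^6 cells/mL were treated for 30 min with 10 μM compound, and aliquots were heated for 3 min over 48°C-58°C before pooling. Extraction used PBS with 0.5% NP-40 at 4°C, and soluble protein was the supernatant after 21,000xg for 90 min, measured by TMTpro 16plex LC-MS/MS with channel sums equalised. Thermal stability values, relative to control samples and from duplicates, are log2 fold changes.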

filanesib = compound: CON(C)C(=O)N1N=C(c2cc(F)ccc2F)S[C@@]1(CCCN)c1ccccc1 [filanesib]
Summary of the method: as §1

zotarolimus = compound: CO[C@H]1C[C@@H]2CC[C@@H](C)[C@@](O)(O2)C(=O)C(=O)N2CCCC[C@H]2C(=O)O[C@H]([C@H](C)C[C@@H]2CC[C@H](n3cnnn3)[C@H](OC)C2)CC(=O)[C@H](C)/C=C(\C)[C@@H](O)[C@@H](OC)C(=O)[C@H](C)C[C@H](C)/C=C/C=C/C=C/1C [zotarolimus]
Summary of the method: as §1

idasanutlin = compound: COc1cc(C(=O)O)ccc1NC(=O)[C@@H]1N[C@@H](CC(C)(C)C)[C@](C#N)(c2ccc(Cl)cc2F)[C@H]1c1cccc(Cl)c1F [idasanutlin]
Summary of the method: as §1

alisertib = compound: COc1cc(Nc2ncc3c(n2)-c2ccc(Cl)cc2C(c2c(F)cccc2OC)=NC3)ccc1C(=O)O [alisertib]
Summary of the method: as §1

[2] = compound: COc1cc2nc(-c3cc(F)ccc3O)nc(N[C@@H]3CNC[C@H]3C(C)(C)O)c2cc1OC
Summary of the method: as §1

gefitinib = compound: COc1cc2ncnc(Nc3ccc(F)c(Cl)c3)c2cc1OCCCN1CCOCC1 [gefitinib]
Summary of the method: as §1

[3] = compound: COc1cccc2cc(-c3nc([C@H]4CC[C@H](C(=O)O)CC4)n4ncnc(N)c34)[nH]c12
Summary of the method: as §1

lapatinib = compound: CS(=O)(=O)CCNCc1ccc(-c2ccc3ncnc(Nc4ccc(OCc5cccc(F)c5)c(Cl)c4)c3c2)o1 [lapatinib]
Summary of the method: as §1

pictilisib = compound: CS(=O)(=O)N1CCN(Cc2cc3nc(-c4cccc5[nH]ncc45)nc(N4CCOCC4)c3s2)CC1 [pictilisib]
Summary of the method: as §1

Sequence of UniProt Q9NQ11 (Q9NQ11 whole entry, looked up): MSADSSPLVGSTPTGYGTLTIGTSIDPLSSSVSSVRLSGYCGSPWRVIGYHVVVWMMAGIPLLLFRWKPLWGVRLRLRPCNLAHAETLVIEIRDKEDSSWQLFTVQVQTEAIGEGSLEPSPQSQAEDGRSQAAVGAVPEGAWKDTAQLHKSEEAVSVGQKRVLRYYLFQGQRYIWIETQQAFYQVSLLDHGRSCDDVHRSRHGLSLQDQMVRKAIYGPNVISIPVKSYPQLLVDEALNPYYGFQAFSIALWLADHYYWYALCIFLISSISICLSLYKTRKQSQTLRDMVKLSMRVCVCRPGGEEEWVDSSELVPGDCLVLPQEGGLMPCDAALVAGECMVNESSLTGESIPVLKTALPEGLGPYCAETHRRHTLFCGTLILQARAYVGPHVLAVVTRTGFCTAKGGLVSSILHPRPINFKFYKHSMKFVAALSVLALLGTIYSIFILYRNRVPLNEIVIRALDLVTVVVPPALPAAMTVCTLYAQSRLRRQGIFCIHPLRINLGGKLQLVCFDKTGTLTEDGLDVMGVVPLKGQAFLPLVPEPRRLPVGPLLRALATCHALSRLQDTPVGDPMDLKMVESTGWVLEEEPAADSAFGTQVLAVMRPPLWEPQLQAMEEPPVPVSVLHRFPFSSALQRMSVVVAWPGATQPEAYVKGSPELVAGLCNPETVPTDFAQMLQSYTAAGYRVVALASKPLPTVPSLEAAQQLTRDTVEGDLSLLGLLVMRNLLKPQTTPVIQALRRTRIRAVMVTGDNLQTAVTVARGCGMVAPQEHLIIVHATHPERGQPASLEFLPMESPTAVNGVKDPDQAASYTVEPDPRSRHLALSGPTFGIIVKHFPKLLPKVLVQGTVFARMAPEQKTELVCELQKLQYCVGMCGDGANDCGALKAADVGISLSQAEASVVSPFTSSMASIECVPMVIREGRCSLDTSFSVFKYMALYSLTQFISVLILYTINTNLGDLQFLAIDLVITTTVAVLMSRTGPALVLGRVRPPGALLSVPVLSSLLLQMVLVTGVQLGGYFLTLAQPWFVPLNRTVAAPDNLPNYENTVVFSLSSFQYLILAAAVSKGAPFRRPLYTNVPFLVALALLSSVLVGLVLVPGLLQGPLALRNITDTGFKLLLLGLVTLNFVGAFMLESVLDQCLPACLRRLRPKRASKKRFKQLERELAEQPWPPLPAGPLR
Sequence of UniProt Q5T9A4 (Q5T9A4 whole entry, looked up): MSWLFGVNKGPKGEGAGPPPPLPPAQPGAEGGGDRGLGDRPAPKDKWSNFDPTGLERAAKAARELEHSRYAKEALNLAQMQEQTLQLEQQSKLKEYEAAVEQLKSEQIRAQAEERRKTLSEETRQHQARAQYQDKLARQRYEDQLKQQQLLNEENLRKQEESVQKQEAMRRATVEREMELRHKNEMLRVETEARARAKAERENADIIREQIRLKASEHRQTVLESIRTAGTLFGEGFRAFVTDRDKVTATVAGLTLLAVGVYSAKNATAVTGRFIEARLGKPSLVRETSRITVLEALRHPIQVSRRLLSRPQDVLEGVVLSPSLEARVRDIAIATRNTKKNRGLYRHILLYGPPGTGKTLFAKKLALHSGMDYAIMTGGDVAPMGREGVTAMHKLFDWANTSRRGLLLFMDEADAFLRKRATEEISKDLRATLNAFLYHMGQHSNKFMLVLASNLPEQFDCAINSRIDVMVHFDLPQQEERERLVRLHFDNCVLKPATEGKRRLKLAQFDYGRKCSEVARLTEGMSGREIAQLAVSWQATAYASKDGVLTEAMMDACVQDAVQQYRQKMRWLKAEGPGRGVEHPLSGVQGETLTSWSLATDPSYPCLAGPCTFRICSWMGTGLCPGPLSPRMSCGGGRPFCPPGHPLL
Sequence of UniProt Q9NX38 (Q9NX38 whole entry, looked up): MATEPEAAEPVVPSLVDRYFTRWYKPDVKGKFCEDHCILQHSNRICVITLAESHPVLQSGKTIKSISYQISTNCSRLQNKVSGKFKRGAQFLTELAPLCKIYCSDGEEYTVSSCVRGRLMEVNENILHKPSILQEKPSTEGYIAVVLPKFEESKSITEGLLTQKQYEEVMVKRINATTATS
Sequence of UniProt O95782 (O95782 whole entry, looked up): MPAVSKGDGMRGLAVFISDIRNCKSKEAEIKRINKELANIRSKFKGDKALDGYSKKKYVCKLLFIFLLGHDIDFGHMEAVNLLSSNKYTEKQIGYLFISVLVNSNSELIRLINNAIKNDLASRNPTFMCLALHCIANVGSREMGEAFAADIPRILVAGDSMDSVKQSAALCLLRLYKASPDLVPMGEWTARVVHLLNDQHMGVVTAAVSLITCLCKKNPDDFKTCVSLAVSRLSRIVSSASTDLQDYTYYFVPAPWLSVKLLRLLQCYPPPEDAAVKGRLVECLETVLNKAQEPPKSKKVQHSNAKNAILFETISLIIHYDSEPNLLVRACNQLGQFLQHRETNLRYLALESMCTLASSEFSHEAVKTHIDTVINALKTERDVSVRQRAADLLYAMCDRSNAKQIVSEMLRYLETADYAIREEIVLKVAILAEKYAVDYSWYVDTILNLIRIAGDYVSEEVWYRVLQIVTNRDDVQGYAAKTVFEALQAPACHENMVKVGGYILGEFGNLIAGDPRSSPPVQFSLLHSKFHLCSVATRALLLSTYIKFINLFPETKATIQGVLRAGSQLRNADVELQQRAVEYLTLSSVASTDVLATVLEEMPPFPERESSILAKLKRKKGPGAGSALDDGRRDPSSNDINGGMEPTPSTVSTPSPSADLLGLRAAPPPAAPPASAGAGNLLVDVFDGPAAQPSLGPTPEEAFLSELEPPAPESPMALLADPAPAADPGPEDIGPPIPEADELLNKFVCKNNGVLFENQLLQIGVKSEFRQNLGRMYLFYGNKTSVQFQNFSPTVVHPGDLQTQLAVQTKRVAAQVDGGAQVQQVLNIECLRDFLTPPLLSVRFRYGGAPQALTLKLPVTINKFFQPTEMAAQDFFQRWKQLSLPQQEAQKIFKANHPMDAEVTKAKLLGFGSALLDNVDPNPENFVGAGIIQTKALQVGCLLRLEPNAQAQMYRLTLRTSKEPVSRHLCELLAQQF
Sequence of UniProt O60566 (O60566 whole entry, looked up): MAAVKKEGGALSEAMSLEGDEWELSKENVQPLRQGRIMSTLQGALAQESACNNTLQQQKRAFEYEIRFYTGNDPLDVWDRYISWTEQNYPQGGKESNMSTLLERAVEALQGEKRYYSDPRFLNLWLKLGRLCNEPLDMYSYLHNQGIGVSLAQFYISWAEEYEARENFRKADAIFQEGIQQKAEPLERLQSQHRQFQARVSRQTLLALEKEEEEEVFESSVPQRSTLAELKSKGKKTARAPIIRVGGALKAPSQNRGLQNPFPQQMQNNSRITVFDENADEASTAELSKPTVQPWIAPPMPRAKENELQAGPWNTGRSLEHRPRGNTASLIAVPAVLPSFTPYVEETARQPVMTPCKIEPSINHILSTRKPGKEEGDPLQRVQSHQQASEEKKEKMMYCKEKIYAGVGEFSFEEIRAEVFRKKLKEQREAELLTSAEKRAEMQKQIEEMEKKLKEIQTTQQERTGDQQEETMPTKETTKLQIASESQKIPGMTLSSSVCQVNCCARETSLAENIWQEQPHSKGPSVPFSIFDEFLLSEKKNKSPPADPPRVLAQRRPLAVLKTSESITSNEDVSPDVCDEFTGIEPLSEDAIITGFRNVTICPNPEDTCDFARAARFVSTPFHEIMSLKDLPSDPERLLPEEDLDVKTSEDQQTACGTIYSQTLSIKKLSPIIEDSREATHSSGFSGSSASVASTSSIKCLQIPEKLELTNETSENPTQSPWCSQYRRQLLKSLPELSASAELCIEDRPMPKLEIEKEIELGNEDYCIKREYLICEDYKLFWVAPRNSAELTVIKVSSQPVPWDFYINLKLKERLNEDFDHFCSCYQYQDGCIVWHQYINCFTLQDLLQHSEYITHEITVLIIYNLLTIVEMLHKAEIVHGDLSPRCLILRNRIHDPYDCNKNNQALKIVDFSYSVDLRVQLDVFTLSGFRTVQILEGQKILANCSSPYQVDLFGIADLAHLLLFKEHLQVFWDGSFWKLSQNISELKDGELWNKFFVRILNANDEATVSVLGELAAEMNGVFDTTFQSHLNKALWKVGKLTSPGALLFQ
Sequence of UniProt Q4G176 (Q4G176 whole entry, looked up): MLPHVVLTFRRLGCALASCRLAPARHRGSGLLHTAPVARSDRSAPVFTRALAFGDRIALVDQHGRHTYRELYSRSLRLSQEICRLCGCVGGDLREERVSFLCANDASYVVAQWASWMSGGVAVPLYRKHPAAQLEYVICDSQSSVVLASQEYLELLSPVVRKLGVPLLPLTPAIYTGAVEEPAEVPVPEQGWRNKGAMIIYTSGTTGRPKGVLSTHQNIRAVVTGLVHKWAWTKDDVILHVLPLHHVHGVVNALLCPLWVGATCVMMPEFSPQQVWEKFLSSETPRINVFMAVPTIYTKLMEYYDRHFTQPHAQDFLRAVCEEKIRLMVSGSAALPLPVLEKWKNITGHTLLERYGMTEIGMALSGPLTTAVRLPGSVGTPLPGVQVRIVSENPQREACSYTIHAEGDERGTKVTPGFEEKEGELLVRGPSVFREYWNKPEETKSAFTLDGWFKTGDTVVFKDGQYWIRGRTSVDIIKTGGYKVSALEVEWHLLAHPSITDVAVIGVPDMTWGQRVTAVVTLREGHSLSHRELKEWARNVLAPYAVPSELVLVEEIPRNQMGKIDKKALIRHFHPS
Sequence of UniProt Q8NBU5 (Q8NBU5 whole entry, looked up): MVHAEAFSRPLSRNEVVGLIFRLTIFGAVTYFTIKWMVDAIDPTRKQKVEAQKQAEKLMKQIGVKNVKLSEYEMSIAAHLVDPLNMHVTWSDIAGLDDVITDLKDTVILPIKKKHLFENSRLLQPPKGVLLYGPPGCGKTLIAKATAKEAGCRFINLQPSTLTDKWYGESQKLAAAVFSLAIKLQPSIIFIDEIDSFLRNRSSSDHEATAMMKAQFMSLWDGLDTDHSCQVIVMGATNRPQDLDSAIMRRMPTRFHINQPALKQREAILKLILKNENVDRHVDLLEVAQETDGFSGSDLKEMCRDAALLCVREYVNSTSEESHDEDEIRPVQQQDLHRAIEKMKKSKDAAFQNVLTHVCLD
Sequence of UniProt O00244 (O00244 whole entry, looked up): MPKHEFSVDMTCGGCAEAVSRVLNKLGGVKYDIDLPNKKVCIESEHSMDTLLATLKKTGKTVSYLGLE

Row | Target | log2 fold change [1] | log2 fold change (filanesib) | log2 fold change (zotarolimus) | log2 fold change (idasanutlin) | log2 fold change (alisertib) | log2 fold change [2] | log2 fold change (gefitinib) | log2 fold change [3] | log2 fold change (lapatinib) | log2 fold change (pictilisib)
1 | ATAD1 (UniProt Q8NBU5) | 0.009 | -0.045 | 0.087 | -0.046 | -0.037 | -0.014 | 0.003 | -0.029 | 0.007 | 0.012
2 | AP2A1 (UniProt O95782) | 0.044 | 0.045 | 0.033 | 0.027 | -0.041 | 0.008 | 0.025 | 0.005 | 0.027 | -0.042
3 | AFDN isoform 5 (UniProt P55196) | 0.131 | 0.014 | 0.013 | -0.06 | 0 | 0.034 | -0.017 | -0.009 | -0.026 | -0.009
4 | ARFGAP1 (UniProt Q8N6T3) | 0.03 | 0.034 | 0.047 | 0.028 | 0.047 | 0 | -0.022 | -0.015 | -0.038 | -0.007
5 | AKR1C2 (UniProt P52895) | 0.706 (active) | 0.259 | 0.097 | -0.015 | -0.012 | -0.013 | 0.044 | -0.012 | 0.068 | 0.165
6 | AGPAT3 isoform 3 (UniProt Q9NRZ7) | -0.083 | -0.106 | 0.048 | -0.149 | 0.012 | 0.083 | 0.012 | 0.005 | 0.004 | -0.013
7 | ARFIP1 (UniProt P53367) | 0.354 | -0.049 | -0.021 | 0.094 | 1.31 | 0.042 | -0.091 | -0.005 | -0.076 | -0.076
8 | ARF4 (UniProt P18085) | 0.007 | -0.061 | 0.006 | -0.153 | -0.023 | 0.17 | -0.005 | 0.019 | 0.037 | 0.035
9 | AKR1C3 (UniProt P42330) | 0.87 (active) | -0.028 | 0.066 | -0.074 | -0.087 | -0.176 | 0.031 | -0.214 | -0.065 | 0.061
10 | ABITRAM (UniProt Q9NX38) | 0.06 | 0.036 | 0.041 | 0.022 | 0.101 | 0.006 | 0.111 | 0.139 | 0.021 | 0.053
11 | ATAD3B (UniProt Q5T9A4) | -0.035 | 0.089 | -0.064 | 0.081 | 0.193 | -0.138 | -0.134 | -0.136 | -0.047 | -0.161
12 | ADK (UniProt P55263) | -0.009 | -0.013 | -0.014 | -0.083 | -0.037 | 0.015 | 0.199 | 0.007 | 0.21 | 0.167
13 | ACSL4 (UniProt O60488) | 0.09 | -0.071 | -0.058 | -0.113 | -0.006 | -0.105 | 0.075 | -0.053 | 0.052 | 0.052
14 | AHCYL1 (UniProt O43865) | 0.015 | -0.05 | -0.017 | -0.056 | -0.087 | 0.046 | 0.029 | 0.093 | 0.014 | 0.126
15 | ACSL1 (UniProt P33121) | -0.014 | -0.08 | 0.038 | -0.017 | 0.015 | -0.261 | 0.024 | 0.024 | 0.017 | 0.041
16 | ACAP2 (UniProt Q15057) | -0.001 | 0.119 | 0.01 | -0.047 | 0.011 | 0.283 (active) | 0.02 | 0.014 | 0.015 | -0.059
17 | ANKZF1 (UniProt Q9H8Y5) | -0.005 | 0.249 | 0.048 | 0.235 | -0.034 | 0.042 | -0.001 | -0.022 | -0.046 | -0.002
18 | ATP13A2 (UniProt Q9NQ11) | 0.053 | -0.134 | 0.023 | 0.027 | -0.143 | 0.019 | -0.005 | 0.053 | -0.005 | 0.066
19 | BCCIP isoform 2 (UniProt Q9P287) | -0.059 | 0.05 | -0.002 | -0.021 | 0.024 | 0.021 | 0 | 0.026 | -0.007 | -0.021
20 | BZW1 isoform 3 (UniProt Q7L1Q6) | 0.033 | -0.069 | 0.052 | -0.152 | -0.078 | -0.032 | -0.028 | -0.13 | -0.071 | -0.071
21 | ARMC8 (UniProt Q8IUR7) | 0.056 | 0.048 | 0 | -0.016 | -0.08 | -0.014 | -0.029 | -0.016 | 0.046 | 0.005
22 | ACSF3 (UniProt Q4G176) | -0.099 | -0.045 | -0.01 | 0.051 | 0.001 | -0.053 | -0.096 | 0.054 | -0.004 | 0.064
23 | ATP6V0A1 isoform 3 (UniProt Q93050) | 0.021 | -0.105 | 0.073 | 0.112 | 0.027 | -0.298 | -0.18 | -0.21 | 0.033 | -0.284
24 | AKAP8 (UniProt O43823) | 0.026 | 0.035 | -0.105 | 0.052 | -0.046 | -0.002 | -0.049 | 0.067 | 0.014 | 0.101
25 | ARFGAP2 (UniProt Q8N6H7) | -0.067 | 0.024 | -0.005 | -0.029 | -0.058 | 0.156 | -0.004 | -0.064 | -0.001 | 0.013
26 | ATG9A (UniProt Q7Z3C6) | 0.008 | -0.113 | -0.014 | -0.003 | 0.064 | -0.073 | 0.011 | -0.015 | -0.045 | 0.075
27 | ATOX1 (UniProt O00244) | 0.471 (active) | -0.122 | 0.113 | -0.096 | -0.062 | -0.388 | -0.036 | -0.07 | 0.314 | -0.015
28 | BUB1B isoform 3 (UniProt O60566) | 0.038 | 0.103 | 0.014 | -0.014 | 0.005 | 0.001 | 0.032 | -0.098 | 0.006 | 0.065
29 | APPL1 (UniProt Q9UKG1) | -0.024 | 0.069 | 0.018 | -0.076 | -0.001 | 0.079 | -0.106 | -0.023 | -0.025 | 0.033
